# Experimental data taken from PubChem BioAssay (NCI).
# About 83,000 compounds went through this panel and 20% of them were active in at least one assay; those are over-represented in the sample as a whole.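 48-hour exposure, single concentration, 96-well plates; percent growth endpoint where 0 means no net growth. Active: below 10.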 Calls of active or inactive are those of the source.
# System: OVCAR-5 ovarian
# Assay: NCI-60 one-dose screen, 48 h (100 = growth as untreated, 0 = no growth, -100 = all killed)
# Conditions: 10 µM unless noted
# Procedure: Growth inhibition of the OVCAR-5 human tumor cell line is measured as a screen for anti-cancer activity. Cells are grown in 96 well plates and exposed to the test compound for 48 hours. Compounds are tested at a single concentration, which is 10^-5 M for most compounds. The reported endpoint is percent growth (GI% or GIPRCNT), where numbers from 0 - 100% represent growth inhibition, and numbers from -100% - 0 represent cell death. For example, a value of 40 represents 60% growth inhibition. A value of 0 means no net growth occurred over the course of the experiment. A value of -40 indicates 40% of cells at the beginning of the experiment died by the end of the experiment. A value of -100 means all cells are dead at the end of the experiment.
# NCI-60 Human Tumor Cell Lines Screen was performed using the standard one-dose NCI protocol, which is described in more detail at https://dtp.cancer.gov/discovery_development/nci-60/default.htm.
# Compounds with GIPRCNT values below 10 were considered active. Activity score was based on GIPRCNT using the following formula: […]
# Score is 0 for GIPRCNT values of 100 or above, 50 for GIPRCNT values of 0, and 100 for GIPRCNT values of -100.
row,SMILES,growth
1,O=S(=O)(Oc1ccc(Br)cc1)c1ccc(Cl)cc1,92.5% (inactive)
2,COc1cc(/C=C/C(=O)/C=C(O)/C=C/c2ccc(OC(=O)C34CC5CC(CC(C5)C3)C4)c(OC)c2)ccc1OC(=O)C12CC3CC(CC(C3)C1)C2,97.1% (inactive)
3,O=C1c2ccccc2C(=O)c2c1c(C(=O)NCc1ccccc1)c1ccccn21,111% (inactive)
4,O=C(CCCCCCN1CC(=O)N2[C@H](c3ccc(Cl)cc3)c3[nH]c4ccccc4c3C[C@@H]2C1=O)NO,59.5% (inactive)
5,Cc1c(CC(=S)N2CCOCC2)nnn1-c1cccc(C(F)(F)F)c1,97.8% (inactive)
6,CNC1=C([N+](=O)[O-])C(c2ccc(OC)cc2)C(C#N)=C(c2cccs2)O1 (stereo not given),108% (inactive)
7,N=C(N)c1ccc(-c2ccc(-c3cc(Cl)cc(Cl)c3)s2)nc1,93.9% (inactive)
8,O=C(Cn1nnc2ccccc21)N/N=C/c1c[nH]c2ccccc12,71.9% (inactive)
9,O=C(CCl)NNc1nccc(Nc2ccc(S(=O)(=O)Nc3ccncc3)cc2)n1,67.7% (inactive)
10,CN(C)CCCC1(c2ccc(F)cc2)OCc2cc(-c3cc4ccccc4s3)ccc21 (stereo not given),55.8% (inactive)
11,O=C(O)/C=C/C(=O)Nc1cccc(Cn2nnc3cc(Cl)c(Cl)cc32)c1,100% (inactive)
12,O=C(Oc1ccc(CCl)cc1)c1ccccc1,-85.2% (active)
13,COc1ccc(/C=C2\CN(C(=O)C(Cl)Cl)C/C(=C\c3ccc(OC)cc3)C2=O)cc1,9.63% (active)
14,COc1ccc(Nc2ncccc2/C=C/C(=O)c2cc(OC)c(OC)c(OC)c2)cc1,-15.4% (active)
15,COC(=O)/C=C1/SC(=Nc2ccc([N+](=O)[O-])cc2)N(CCc2c[nH]c3ccc(O)cc23)C1=O,86.4% (inactive)
16,CCOC(=O)C1=C(C)C(Cl)=N/C1=C\c1[nH]c(Cl)c(C)c1C(=O)OCC,124% (inactive)
17,COc1ccc(/C=C/C(=O)c2cc(OC)c(OC)c(OC)c2)cc1OCC(=O)Nc1nc2ccc(OC(F)(F)F)cc2s1,96.3% (inactive)
18,Cc1ccc(C)c(/C=C2\CN(C(=O)OC(C)(C)C)C/C(=C\c3cc(C)ccc3C)C2=O)c1,86.1% (inactive)
19,C=C1C(=O)O[C@H]2[C@H]1CC/C(Cn1cc(CCC)nn1)=C\CC[C@@]1(C)O[C@@H]21,68.2% (inactive)
20,CSc1nc(C)c([N+](=O)[O-])c(N)n1,118% (inactive)

row,SMILES,growth
1,O=C(/C=C(O)/C=C/c1cccc2[nH]ccc12)/C=C/c1cccc2[nH]ccc12,99.7% (inactive)
2,CC1=CCC(OC(=O)C(C)(C)CC(O)(C(C)O)C(O)C2(C)C=CC(Cc3ccc(C(C)C)cc3)(C(C)C)CC2)(C(C)C)CC1 (stereo not given),94.9% (inactive)
3,O=C1/C(=C/c2ccccc2F)CN(C(=O)C(Cl)Cl)C/C1=C\c1ccccc1F,-41.6% (active)
4,C[C@H](C(=O)N(CCc1ccc(Cl)c(Cl)c1)Cc1cncs1)[C@@H]1CC[C@H](C[C@H](C)n2cc(CN3CCC(c4ccc(Cl)cc4)CC3)nn2)O1,97% (inactive)
5,CO[C@H](C(=O)[C@@H](O)[C@@H](C)O)[C@@H]1Cc2cc3cc(O[C@H]4C[C@@H](O[C@H]5C[C@@H](O)[C@H](O)C(C)O5)[C@H](O)C(C)(O)O4)cc(O)c3c(O)c2C(=O)[C@H]1O[C@H]1C[C@@H](O[C@H]2C[C@@H](O[C@H]3C[C@@H](OC)[C@H](O)C(C)O3)[C@@H](O)C(C)O2)[C@H](O)C(C)O1 (stereo not given in full),21% (inactive)
6,CCN(CC)c1ccc(CNc2cc(C)nc3ccccc23)cc1,73.2% (inactive)
7,Cc1nc2cc(O)c(O)cc2cc1Oc1ccc(NC(=O)Nc2ccc(Cl)c(Cl)c2)cc1,122% (inactive)
8,COc1ccc(-c2ccc(-c3ccc(C(=N)N)nc3)s2)cc1Cl,-37.6% (active)
9,CN1C(=O)/C(=C/c2ccc(C(=O)Nc3ncc(Cc4cccc(Cl)c4)s3)cc2)SC1=S,61.8% (inactive)
10,COc1cc(C2C(C(=O)OCc3ccccc3)=C(C)NC(C)=C2C(=O)OCc2ccccc2)cc(OC)c1OC,68.5% (inactive)
11,Cc1ccc2nc(-c3ccc(C(=O)NNC(=S)Nc4ccccc4)cc3)[nH]c2c1,98.3% (inactive)
12,N#CSc1c[nH]c2cccc(/C=C/C(=O)/C=C(O)/C=C/c3cccc4[nH]cc(SC#N)c34)c12,-69.6% (active)
13,COc1ccccc1N(C(C)=O)C1=C(Cl)C(=O)c2ccccc2C1=O,23.1% (inactive)
14,C/C(=N\O)[C@@H]1CC[C@]2(CO)CC[C@]3(C)[C@H](CC[C@@H]4[C@@]5(C)CCCNC(C)(C)[C@@H]5CC[C@]43C)[C@@H]12,88.5% (inactive)
15,O=C(Nc1ncc(Cc2cc(C(F)(F)F)ccc2Cl)s1)c1cccs1,83.9% (inactive)
16,CN1CCN(Cc2ccc(NC(=O)c3cncc(C#Cc4cnc(N)c5ncccc45)c3)cc2C(F)(F)F)CC1,-26.5% (active)
17,C=C1C(=O)O[C@H]2[C@H]1CC/C(COC(=O)NCc1ccc(Cn3c(=O)sn(-c4ccc(C#N)cc4)c3=O)cc1)=C\CC[C@@]1(C)O[C@@H]21,86% (inactive)
18,CCOC(=O)c1cnc2c(N=Nc3ccc(OC)cc3)c(N)nn2c1N,110% (inactive)
19,O=C(CSc1nnc(-c2cc(-c3ccccc3)nc3ccccc23)n1-c1ccccc1)Nc1ccc(C(=O)/C=C/c2ccc(Cl)cc2)cc1,90.1% (inactive)
20,COc1cc(OC)c(C(=O)C(CN(C)C)CN(C)C)cc1OC,110% (inactive)
